“And” between values parts separate entries of the source, which are not always exact repeats. Identical values can stand only once. The source made the active and inactive calls. The call rests on the fitted dose curve; in most records, active means well fitted inhibition curve with a large enough effect; inconclusive means small, poorly fitted or top-dose-only effect; inactive means flat fitted curve, though single readings scatter.

This assay in a line: Quantitative high throughput screen for delayed death inhibitors of the malarial parasite plastid, 96 hour incubation. Conditions: P. falciparum luciferase growth. From the text: NIH Molecular Libraries Probe Production Network [MLPCN] NIH Chemical Genomics Center [NCGC] MLPCN Grant: R21 NS059500 Assay Provider: David Fidock and Eric Ekland, Columbia University The goal of this screen is to discover new antimalarial compounds that act by inhibiting the development of the apicoplast in the malarial parasite Plasmodium falciparum. The biochemical processes that make this organelle essential for erythrocytic stage parasites are not well understood. However, antibiotics, such as azithromycin and tetracycline, which target the apicoplast translational machinery, have a potent antimalarial effect. […] We have developed a cell-based assay that measures parasite growth based on the expression of an integrated copy of a firefly luciferase reporter. To detect small molecules that cause this 'delayed death' phenotype, erythrocytes infected with the luciferase-expressing parasites were incubated with compounds for either one or two generations, corresponding to 48 and 96 hours, respectively. Compounds that inhibit parasite growth in the second generation, but not the first, should be enriched in antimalarials that target the apicoplast. Growth inhibition is detected by a decrease in luciferase activity
Four microliters of culture medium (RPMI 1640 with 0.5% w/v Albumax (GIBCO), 24 mM sodium bicarbonate and 10 ug/mL gentamycin) were dispensed by a Multi-drop Combi into white solid 1536-well plates (Grenier) and 23 nL compound was added by a pin tool. Four microliters of infected erythrocytes (2% hematocrit, 0.1% parasitemia final concentration) in culture medium were dispensed and the plates incubated for 96 hours at 37 C in 5% CO2. Two microliters of luciferase detection reagent was added and luminescence was detected by a ViewLux (PerkinElmer) reader
Regarding `C[C@@H]1CN([C@@H](C)CO)C(=O)c2cc(NC(=O)Nc3ccccc3)ccc2O[C@@H](C)C/C=C\CO[C@H]1CN(C)S(=O)(=O)c1ccc(F)cc1`, the Potency was 252 nM (active). On to `C[C@@H]1CN([C@@H](C)COC(=O)C(C)(C)C)C(=O)c2cc(NC(=O)Nc3ccccc3)ccc2O[C@@H](C)CCCCO[C@H]1CN(C)S(=O)(=O)c1ccc(F)cc1`, for which the Potency is 5.7 nM (active).

Consider `C[C@@H]1CN([C@@H](C)CO)C(=O)c2cc(NC(=O)Nc3ccccc3)ccc2O[C@@H](C)CCCCO[C@H]1CN(C)Cc1ccc(C(F)(F)F)cc1`, for which the Potency is 711 nM (active). As for `C[C@@H]1CN([C@@H](C)COC(C)(C)C)C(=O)c2cc(NC(=O)Nc3ccccc3)ccc2O[C@@H](C)CCCCO[C@H]1CN(C)S(=O)(=O)c1ccc(F)cc1`, the Potency is 0.8 nM (active). As for `COc1ccc(COCCN2C[C@@H](C)[C@H](CN(C)S(=O)(=O)c3ccc(F)cc3)OCCCC[C@H](C)Oc3ccc(NC(=O)Nc4ccccc4)cc3C2=O)cc1`, the Potency was 71.1 nM (active). For the molecule `CC(C)NC(=O)Nc1ccc2c(c1)C(=O)N([C@@H](C)CO)C[C@@H](C)[C@H](CN(C)S(=O)(=O)c1ccc(F)cc1)OCCCC[C@H](C)O2`, the Potency is 449 nM (active).

For the molecule `C[C@@H]1CN([C@@H](C)CO)C(=O)c2cc(NC(=O)Nc3ccccc3)ccc2O[C@@H](C)CCCCO[C@H]1CN(C)S(=O)(=O)c1cccnc1`, the Potency is 2830 nM (active).

As for `C[C@@H]1CN([C@@H](C)CN=[N+]=[N-])C(=O)c2cc(NC(=O)Nc3ccccc3)ccc2O[C@@H](C)CCCCO[C@H]1CN(C)S(=O)(=O)c1ccc(F)cc1`, the Potency was 3.6 nM (active). The figure for `COc1ccc(COC[C@H](C)N2C[C@@H](C)[C@H](CN(C)Cc3ccc(OC)cc3)OCCCC[C@H](C)Oc3ccc(NC(=O)Nc4ccccc4)cc3C2=O)cc1` is 449 nM (active); for `C[C@@H]1CN([C@@H](C)CO)C(=O)c2cc(NC(=O)Nc3ccccc3)ccc2O[C@@H](C)CCCCO[C@H]1CN(C)C(=O)OC(C)(C)C` it is 711 nM (active); for `Cc1noc(C)c1NC(=O)Nc1ccc2c(c1)C(=O)N([C@@H](C)CO)C[C@@H](C)[C@H](CN(C)S(=O)(=O)c1ccc(F)cc1)OCCCC[C@H](C)O2` it is 79.8 nM (active). Consider `C[C@@H]1CN([C@@H](C)CO[Si](C)(C)C(C)(C)C)C(=O)c2cc(NC(=O)Nc3ccccc3)ccc2O[C@@H](C)CCCCO[C@H]1CN(C)S(=O)(=O)c1ccc(F)cc1`, for which the Potency is 0.6 nM (active). `Cc1noc(C)c1NC(=O)Nc1ccc2c(c1)C(=O)N(C(C)C)C[C@@H](C)[C@H](CN(C)S(=O)(=O)c1ccc(F)cc1)OCCCC[C@H](C)O2`: the Potency was 44.9 nM (active) and 1.42 µM (active). The same measure for `C[C@@H]1CN(CCO[Si](C)(C)C(C)(C)C)C(=O)c2cc(NC(=O)Nc3ccccc3)ccc2O[C@@H](C)CCCCO[C@H]1CN(C)S(=O)(=O)c1ccc(F)cc1`: 40 nM (active); for `C[C@@H]1CN([C@@H](C)CO)C(=O)c2cc(NC(=O)Nc3ccccc3)ccc2O[C@@H](C)CCCCO[C@H]1CN(C)S(=O)(=O)c1cccc(F)c1`: 7.1 nM (active); for `C=CCOC(=O)N(C)C[C@@H]1OCCCC[C@H](C)Oc2ccc(NC(=O)Nc3ccccc3)cc2C(=O)N([C@@H](C)CO)C[C@H]1C`: 252 nM (active).

For the molecule `C[C@@H]1CN([C@@H](C)COC(=O)c2ccccc2)C(=O)c2cc(NC(=O)Nc3ccccc3)ccc2O[C@@H](C)CCCCO[C@H]1CN(C)S(=O)(=O)c1ccc(F)cc1`, the Potency was 44.9 nM (active). The figure for `C=CCOC(=O)N(C)C[C@H]1OCCCC[C@H](C)Oc2ccc(NC(=O)Nc3ccccc3)cc2C(=O)N([C@@H](C)CO[Si](C)(C)C(C)(C)C)C[C@H]1C` is 126 nM (active). The figure for `C[C@@H]1CN([C@@H](C)CO)C(=O)c2cc(NC(=O)Nc3ccccc3)ccc2O[C@@H](C)CCCCO[C@H]1CN(C)S(=O)(=O)c1ccc(C(F)(F)F)cc1` is 798 nM (active). As to `C[C@@H]1CN(CCO)C(=O)c2cc(NC(=O)Nc3ccccc3)ccc2O[C@@H](C)CCCCO[C@H]1CN(C)S(=O)(=O)c1ccc(F)cc1`, the Potency is 179 nM (active). The figure for `CC(C)N1C[C@@H](C)[C@H](CN(C)S(=O)(=O)c2ccc(F)cc2)OCCCC[C@H](C)Oc2ccc(NC(=O)Nc3ccccc3)cc2C1=O` is 17.9 nM (active); for `C[C@@H]1CN([C@@H](C)COC(=O)c2ccccc2)C(=O)c2cc(NC(=O)Nc3ccccc3)ccc2O[C@@H](C)CCCCO[C@H]1CN(C)C(=O)OC(C)(C)C` it is 356 nM (active). Take `C=CCOC(=O)N(C)C[C@@H]1OCCCC[C@H](C)Oc2ccc(NC(=O)Nc3ccccc3)cc2C(=O)N([C@H](C)COC(=O)c2ccccc2)C[C@H]1C`: the Potency is 504 nM (active). The same measure for `C[C@@H]1CN([C@@H](C)CO)C(=O)c2cc(NC(=O)Nc3ccccc3)ccc2O[C@@H](C)C/C=C/CO[C@H]1CN(C)S(=O)(=O)c1ccc(F)cc1`: 79.8 nM (active); for `COCCOCOC[C@H](C)N1C[C@@H](C)[C@H](CN(C)S(=O)(=O)c2ccc(F)cc2)OCCCC[C@H](C)Oc2ccc(NC(=O)Nc3ccccc3)cc2C1=O`: 11.3 nM (active); for `C[C@@H]1CCCCO[C@@H](CN(C)Cc2ccc(F)cc2)[C@H](C)CN([C@@H](C)CO)C(=O)c2cc(NC(=O)Nc3ccccc3)ccc2O1`: 2830 nM (active).

Regarding `COCOC[C@H](C)N1C[C@@H](C)[C@H](CN(C)S(=O)(=O)c2ccc(F)cc2)OCCCC[C@H](C)Oc2ccc(NC(=O)Nc3ccccc3)cc2C1=O`, the Potency is 8 nM (active). For `C[C@@H]1CN([C@H](C)CO[Si](C)(C)C(C)(C)C)C(=O)c2cc(NC(=O)Nc3ccccc3)ccc2O[C@@H](C)CCCCO[C@H]1CN(C)S(=O)(=O)c1ccc(F)cc1`, the Potency was 159 nM (active). The same measure for `C[C@@H]1CCCCO[C@H](CN(C)C(=O)Nc2ccc(F)cc2)[C@H](C)CN([C@@H](C)CO)C(=O)c2cc(NS(=O)(=O)c3ccccc3)ccc2O1`: 113 nM (active). On to `C[C@@H]1CN(C)C(=O)c2cc(NC(=O)Nc3ccccc3)ccc2O[C@@H](C)CCCCO[C@@H]1CN(C)S(=O)(=O)c1ccc(F)cc1`, for which the Potency was 1000 nM (active). With `C[C@@H]1CN([C@@H](C)CO)C(=O)c2cc(N)ccc2O[C@@H](C)CCCCO[C@H]1CN(C)S(=O)(=O)c1ccc(F)cc1`, the Potency was 63.4 nM (active). Take `C[C@@H]1CN([C@@H](C)CO)C(=O)c2cc(Nc3nc4ccccc4o3)ccc2O[C@@H](C)CCCCO[C@H]1CN(C)S(=O)(=O)c1ccc(F)cc1`: the Potency is 1130 nM (active). The same measure for `C[C@@H]1CN([C@@H](C)CO)C(=O)c2cc(NC(=O)Nc3ccccc3)ccc2O[C@@H](C)CCCCO[C@H]1CN(C)S(=O)(=O)c1ccccc1F`: 449 nM (active).

The values are drawn from PubChem BioAssay AID504599 (National Center for Advancing Translational Sciences (NCATS), 2011).
